Data taken from PubChem BioAssay (NCI).
About 83,000 compounds went through this panel and 20% of them were active in at least one assay; those are over-represented in the sample as a whole.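 Method: cells in 96-well plates; compound added at one concentration; 48 h incubation; percent growth measured; values under 10 scored active.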 Unmarked numbers belong to inactive results. Calls of active or inactive are those of the source.

System: HCT-15 colon
Experiment: NCI-60 one-dose screen, 48 h (100 = growth as untreated, 0 = no growth, -100 = all killed)
Conditions: 10 µM unless noted
Method: Growth inhibition of the HCT-15 human tumor cell line is measured as a screen for anti-cancer activity. Cells are grown in 96 well plates and exposed to the test compound for 48 hours. Compounds are tested at a single concentration, which is 10^-5 M for most compounds. The reported endpoint is percent growth (GI% or GIPRCNT), where numbers from 0 - 100% represent growth inhibition, and numbers from -100% - 0 represent cell death. For example, a value of 40 represents 60% growth inhibition. A value of 0 means no net growth occurred over the course of the experiment. A value of -40 indicates 40% of cells at the beginning of the experiment died by the end of the experiment. A value of -100 means all cells are dead at the end of the experiment.
NCI-60 Human Tumor Cell Lines Screen was performed using the standard one-dose NCI protocol, which is described in more detail at https://dtp.cancer.gov/discovery_development/nci-60/default.htm.
Compounds with GIPRCNT values below 10 were considered active. Activity score was based on GIPRCNT using the following formula: […]
Score is 0 for GIPRCNT values of 100 or above, 50 for GIPRCNT values of 0, and 100 for GIPRCNT values of -100.

SMILES | growth
O=C(N/N=C/c1cccc(O)c1)c1ccc(C(F)(F)F)nc1Nc1cccc(C(F)(F)F)c1 | 11.5%
COc1cccc(-c2nc(-c3ccc(N)cc3)co2)c1 | 89.8%
O=C1NC(=O)/C(=C/c2ccc(Cl)cc2Cl)N1 | 103%
COc1ccc2c(c1)c(CC(=O)[Se]C)c(C)n2C(=O)c1ccc(Cl)cc1 | 14.9%
O=[N+]([O-])c1ccc2[nH]cc(-c3c4ccccc4cc4[nH]c5ccc([N+](=O)[O-])cc5c34)c2c1 | 19.9%
O=C1/C(=C/c2cccc(Cl)c2)CCc2ccccc21 | 93.7%
COc1cccc(C2=NN(C(C)=O)C(c3cc(OC)c(OC)c(OC)c3)C2)c1 (stereo not given) | 31.6%
COc1ccc(NS(=O)(=O)N2CCCCC2)cc1 | 115%
Cc1cc2c(cc1C)[n+](Cc1ccc3ccccc3c1)cn2Cc1ccc2ccccc2c1 | -77.4% (active)
COc1cc(/C(Cl)=C/C=C/C(=O)c2c(C)[n+]([O-])c3ccc(Cl)cc3[n+]2[O-])cc(OC)c1OC | 11.5%
CC(=O)N1N=C(c2ccc(Cl)cc2)CC1c1c(C)nn(-c2ccccc2)c1N(C)Cc1ccccc1 (stereo not given) | 71%
COC(=O)[C@H](CCCCNC(=O)OCc1ccccc1)NC(=O)[C@@H](NC(=O)Nc1cc(C(F)(F)F)cc(C(F)(F)F)c1)C(C)C | 13.4% [100 µM]
CCC(=O)Nc1cc2c(cc1Cl)-c1ccccc1C2 | 94.9%
COc1ccc(C(=O)COc2ccc(/C=C3\Oc4ccc5ccccc5c4C3=O)cc2)cc1 | 126%
COc1ccc2c(=O)c(OC)c(-c3cc(OC)c(OC)c(OC)c3)oc2c1 | 101%
C[C@@H]1CN(c2nc3c(cc2F)c(=O)c(C(=O)O)cn3C(C)(C)C)C[C@H](C)N1 | 106%
O=C(NCCNC(=O)Oc1cccc2ccccc12)Oc1cccc2ccccc12 | 99.6%
CCCCCN1C(=O)CCC1=O | 106%
COc1cccc(CCN2C(=O)CCC3=C2CCC3=O)c1 | 108%
CCc1ccc(-c2nc(SCC(=O)NC3CCCCC3)n[nH]2)cc1 | 88.6%

SMILES | growth
O=C1NCCc2c1noc2-c1ccccc1 | 106%
O=C(O)CCNS(=O)(=O)c1ccc(-c2ccccc2)cc1 | 99.2%
CCCCCCCCCCCCC1CCCC(C)C1 (stereo not given) | 97.5%
O=C(/C=C(\Nc1ccccc1)c1ccccc1)c1cn(-c2ccc([N+](=O)[O-])cc2)nn1 | 84.7%
O=C(c1ccccc1)C(CN1CCCCC1)c1ccccc1 (stereo not given) | -22% (active)
N=C1c2nc3n(c2C(=O)c2nc4n(c21)CCCCC4)CCCCC3 | 109%
CNc1nc(NC2CCCC2)nc(Sc2ccc(OC)cc2)n1 | 24.8% [100 µM]
COc1cc(/C=C/C(=O)c2c(C)n([O-])c3ccccc3[n+]2=O)cc(OC)c1OC | 30%
Cc1ccc(S(=O)(=O)N2CCN(C(=O)CSc3nc4ccc(C)cc4[nH]3)CC2)cc1 | 110%
CCc1nn2c(-c3ccc(Cl)cc3C)c(-c3cc(OC)c(OC)c(OC)c3)nc2s1 | 69.8%
COC(=O)c1c(NC(=O)CSc2nnnn2-c2ccc(OC)cc2)sc(C)c1C | 101%
O=C(O)c1ccc(CNS(=O)(=O)c2ccc3ccccc3c2)cc1 | 104%
Cc1cccc2nnc(-c3ccccc3)n12 | 101%
O=C1/C(=C/c2ccc(F)cc2)Cc2ccccc21 | 94.6%
Nc1nc(SCc2cccnc2)c2ncn(C3OC(CO)C(O)C3O)c2n1 (stereo not given) | 102%
COC(=O)[C@H](Cc1cn(C)cn1)NC(=O)[C@H](C)NC(=O)Nc1cc(C(F)(F)F)cc(C(F)(F)F)c1 | 37.7% [100 µM]
C/C(=C\CCc1ccoc1)CC/C=C(\C)CCCNc1ccc(F)cc1 | 93.3%
NC(=O)c1cc(Cl)ccc1NC(=O)c1ccccc1-c1ccccc1 | 27.9%
COc1ccc(NC(=O)c2ccccc2-c2ccccc2)c(C(N)=O)c1 | 32.8%
N#Cc1c(NC(=O)c2ccco2)[n+]([O-])c2cc(Cl)c(Cl)cc2[n+]1[O-] | 111%
